Measured values: PubChem BioAssay (NCI)
Compounds without any hit were thinned out: in the full panel of roughly 79,000, 15% have a hit. A number with no mark means an inactive call. The source made the active and inactive calls. No stated cut-off is given here; in the data, active means growth inhibition above about 70%; inactive means the rest.

test: NCI Yeast Anticancer Drug Screen. Data for the wt2 strain (AID 169);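 further: 0% = growth of vehicle-treated yeast cultures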; details: S. cerevisiae wt2 strain growth inhibition; at 11.0 µM; stronger effect = higher value
Summary of the method: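 Inhibition of yeast growth was determined after compound treatment, normalised to controls receiving only vehicle.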

Compound | growth inhibition
CCOP(=O)(OCC)C(Cc1ccccc1)N=C(c1ccccc1)c1ccccc1 (stereo not drawn) | -2%
CCc1ncnc2cc(OCC3CO3)c(OC)cc12 (stereo not drawn) | -14%
CCOC(=O)[C@H]1Nc2ccccc2C2c3ccccc3CC21 (stereo partly drawn) | 21%
O=CNc1ccc2c(c1)C(=O)c1ccccc1-2 | 8%
CCOc1ccc2c(c1)c(CC(=O)O)cn2C | -3%
OC1CSCCCSCCSCCCSC1 | -16%
N#Cc1c(N)[nH]c2ccc(Sc3ccccc3)cc12 | 4%
Cc1ccc(-c2ccc(Nc3c4ccccc4nc4ccccc34)cc2)cn1 | 22%
c1ccc2c(c1)NC(NC1Nc3ccccc3N1)N2 | 0%
OC(COc1cccc2ccccc12)CN1CCOCC1 (stereo not drawn) | 32%
CCC/C(Cl)=N\OC(=O)Nc1ccc(Br)cc1 | 90% (active)
COc1ccc(/C=C2\SC(=S)N(/C=C/c3nc4ccccc4[nH]c3=O)C2=O)cc1OC | 28%
O=C(NNc1ccnc2cc(Cl)ccc12)/C(=C\c1ccccc1Cl)NC(=O)c1ccccc1 | 45%
CSC1=NNC(SC)=NN1 | 4%
Cc1c(C2=C(Br)C(=O)N(C)C2=O)c(=O)n(C)c(=O)n1C | 11%
NCCNc1ccc(NCCN)c2c1C(=O)c1c(O)ccc(O)c1C2=O | 44%
Cn1c(=O)c(-c2ccccc2)c(N=[N+]=[N-])c2ccccc21 | -9%
CCCCCCCCCCCCCCCCCCOCC(O)COP(=O)(O)OCC1OC(n2cc(F)c(=O)[nH]c2=O)CC1O (stereo not drawn) | 58%
CCS(=O)(=O)c1ccc(/C=C/C=N/NC(=S)NCC(C)C)cc1 | -17%
CCC(=O)Oc1c(Cl)cc(Cl)c2ccccc12 | -5%

Compound | growth inhibition
COc1cc2c3c(cccc3c1)C(=O)N(CCN(C)C)C2=O | -23%
CN(C)c1ccc(C(C#N)=C(C#N)C#N)cc1 | -1%
O=C(CCCN1CCC2(CC1)CC(=O)N(N1CCCCCC1)C2=O)c1ccc(F)cc1 | 41%
O=C1C2C(C(=O)N1c1ccc(OCc3ccccc3)cc1)C1c3ccccc3C2C2CCCCN21 (stereo not drawn) | -6%
CCN(CC)CCC(=O)c1ccc(Oc2ccc(F)cc2)cc1 | 41%
O=Nc1c(NO)ccc2nn(-c3ccccc3)nc12 | 96% (active)
CC(=O)SCCC[Si](C)(C)CCCSC(C)=O | -6%
O=C(O)C1CCCCC1c1c2ccc(=O)c(O)c-2oc2c(O)c(O)ccc12 (stereo not drawn) | -25%
Cc1ccc(NN(NC(=O)OC(C)C)C(=O)OC(C)C)cc1 | 0%
O=C1c2ccccc2C(=O)c2cc(CBr)ccc21 | 13%
Cc1c(C(Cc2ccccc2N(C)C(=O)/C=C\C(=O)O)c2c[nH]c3ccccc23)c2ccccc2n1C (stereo not drawn) | -5%
CC(C)/C(Cl)=N\OC(=O)Nc1ccc(F)cc1 | 3%
O=C1OC(=O)C2CCCC3CCCC1C32 (stereo not drawn) | 80% (active)
CCOC(=O)C(NC(=O)c1ccccc1)(N1CCN(c2cc3c(cc2F)c(=O)c(C(=O)O)cn3C2CC2)CC1)C(F)(F)F (stereo not drawn) | -2%
COc1ccc(NC(=S)N/N=C(\c2ccccc2)c2ccccn2)cc1 | -3%
C=CCC1=C(C)C(OC(=O)/C=C/c2ccccc2)CC1=O (stereo not drawn) | -8%
NNc1c(F)c(F)cc(F)c1F | -22%
COP(=O)(OC)/C(=C\C1=CN(C(c2ccccc2)(c2ccccc2)c2ccccc2)CN1)NC=O | -6%
COC(=O)c1cc(-c2ccc(C)cc2)[nH]c(=O)c1C#N | -2%

same assay, conditions: S. cerevisiae wt2 strain growth inhibition; at 33.0 µM; stronger effect = higher value

Compound | growth inhibition
CCOP(=O)(OCC)C(Cc1ccccc1)N=C(c1ccccc1)c1ccccc1 (stereo not drawn) | 97% (active)
CCc1ncnc2cc(OCC3CO3)c(OC)cc12 (stereo not drawn) | 13%
CCOC(=O)[C@H]1Nc2ccccc2C2c3ccccc3CC21 (stereo partly drawn) | 44%
O=CNc1ccc2c(c1)C(=O)c1ccccc1-2 | 48%
CCOc1ccc2c(c1)c(CC(=O)O)cn2C | 16%
OC1CSCCCSCCSCCCSC1 | -31%
N#Cc1c(N)[nH]c2ccc(Sc3ccccc3)cc12 | 92% (active)
Cc1ccc(-c2ccc(Nc3c4ccccc4nc4ccccc34)cc2)cn1 | 92% (active)
c1ccc2c(c1)NC(NC1Nc3ccccc3N1)N2 | 8%
OC(COc1cccc2ccccc12)CN1CCOCC1 (stereo not drawn) | 39%
CCC/C(Cl)=N\OC(=O)Nc1ccc(Br)cc1 | 98% (active)
COc1ccc(/C=C2\SC(=S)N(/C=C/c3nc4ccccc4[nH]c3=O)C2=O)cc1OC | 80% (active)
O=C(NNc1ccnc2cc(Cl)ccc12)/C(=C\c1ccccc1Cl)NC(=O)c1ccccc1 | 38%
CSC1=NNC(SC)=NN1 | 61%
Cc1c(C2=C(Br)C(=O)N(C)C2=O)c(=O)n(C)c(=O)n1C | 39%
NCCNc1ccc(NCCN)c2c1C(=O)c1c(O)ccc(O)c1C2=O | 80% (active)
Cn1c(=O)c(-c2ccccc2)c(N=[N+]=[N-])c2ccccc21 | 87% (active)
CCCCCCCCCCCCCCCCCCOCC(O)COP(=O)(O)OCC1OC(n2cc(F)c(=O)[nH]c2=O)CC1O (stereo not drawn) | 88% (active)
CCS(=O)(=O)c1ccc(/C=C/C=N/NC(=S)NCC(C)C)cc1 | -5%
CCC(=O)Oc1c(Cl)cc(Cl)c2ccccc12 | -5%

Compound | growth inhibition
COc1cc2c3c(cccc3c1)C(=O)N(CCN(C)C)C2=O | -12%
CN(C)c1ccc(C(C#N)=C(C#N)C#N)cc1 | 0%
O=C(CCCN1CCC2(CC1)CC(=O)N(N1CCCCCC1)C2=O)c1ccc(F)cc1 | 53%
O=C1C2C(C(=O)N1c1ccc(OCc3ccccc3)cc1)C1c3ccccc3C2C2CCCCN21 (stereo not drawn) | 18%
CCN(CC)CCC(=O)c1ccc(Oc2ccc(F)cc2)cc1 | 71% (active)
O=Nc1c(NO)ccc2nn(-c3ccccc3)nc12 | 99% (active)
CC(=O)SCCC[Si](C)(C)CCCSC(C)=O | 5%
O=C(O)C1CCCCC1c1c2ccc(=O)c(O)c-2oc2c(O)c(O)ccc12 (stereo not drawn) | 13%
Cc1ccc(NN(NC(=O)OC(C)C)C(=O)OC(C)C)cc1 | 7%
O=C1c2ccccc2C(=O)c2cc(CBr)ccc21 | 18%
Cc1c(C(Cc2ccccc2N(C)C(=O)/C=C\C(=O)O)c2c[nH]c3ccccc23)c2ccccc2n1C (stereo not drawn) | 3%
CC(C)/C(Cl)=N\OC(=O)Nc1ccc(F)cc1 | 86% (active)
O=C1OC(=O)C2CCCC3CCCC1C32 (stereo not drawn) | 89% (active)
CCOC(=O)C(NC(=O)c1ccccc1)(N1CCN(c2cc3c(cc2F)c(=O)c(C(=O)O)cn3C2CC2)CC1)C(F)(F)F (stereo not drawn) | -2%
COc1ccc(NC(=S)N/N=C(\c2ccccc2)c2ccccn2)cc1 | 53%
C=CCC1=C(C)C(OC(=O)/C=C/c2ccccc2)CC1=O (stereo not drawn) | -5%
NNc1c(F)c(F)cc(F)c1F | -20%
COP(=O)(OC)/C(=C\C1=CN(C(c2ccccc2)(c2ccccc2)c2ccccc2)CN1)NC=O | 34%
COC(=O)c1cc(-c2ccc(C)cc2)[nH]c(=O)c1C#N | -2%
